HCMV inh: inhibitors of human cytomegalovirus; HFF cells, HCMV-luciferase reporter, 72 h; hits give low values; activity change, negative = inhibition, % at 57.5 µM; actives 4.5% (n = 410,000); in the data active = activity change below about -60%; inconclusive = no clear call, values can overlap the other calls; inactive = above about -39%
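HFF cells seeded 16 h at 37C, treated with compounds, infected with luciferase-reporter HCMV at MOI 1 PFU/cell; luciferase read at 72 h post infection, normalized to buffer-only and Salinomycin controls.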
Giardia FBPA inh-1: Giardia lamblia aldolase inhibition; A8B2U2; purified Giardia FBPA; Potency, µM (titrated, usually from 59.6 µM), without a hit: top-dose activity, negative = inhibition, usual class: inhibitors; actives 0.71% (n = 290,000); AID 2451; also: potency is read from the fitted curve at half-maximal effect; nearly all actives have a fitted effect of over 55% in size
Target sequence (A8B2U2 whole entry, looked up): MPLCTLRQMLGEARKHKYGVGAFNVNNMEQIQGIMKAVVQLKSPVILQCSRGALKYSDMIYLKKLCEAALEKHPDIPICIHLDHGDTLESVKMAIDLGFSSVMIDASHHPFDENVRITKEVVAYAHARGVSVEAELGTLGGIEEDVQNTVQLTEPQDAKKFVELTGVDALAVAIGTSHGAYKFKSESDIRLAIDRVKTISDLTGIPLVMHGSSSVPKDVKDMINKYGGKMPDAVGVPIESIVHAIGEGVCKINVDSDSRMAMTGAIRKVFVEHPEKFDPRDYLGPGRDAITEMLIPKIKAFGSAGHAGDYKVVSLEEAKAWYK
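40 nM FBPA preincubated 10 min at RT with compound (up to 57.5 uM final), then substrate plus GAPDH/TPI/NAD/arsenate coupling and diaphorase/resazurin added. Fluorescence read after 20 min at RT, 525/598 nm.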
HCV inhibitor: HCV inhibition; Potency, µM (top dose mostly 41.8 µM), inactives show top-dose activity change, negative = inhibition, hits mostly inhibitors; Huh7.5.1 HCVcc-Cre infection, luciferase reporter, 44 h; actives 3.4% (n = 340,000); also: potency is read from the fitted curve at half-maximal effect
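Compounds are dispensed onto cells plated 4 h earlier at 1,000 per well, with HCVcc-Cre virus (about 0.5 moi) added next. Following 44 h of culture, luminescent signal is measured for 15 sec after 15 min with substrate at room temperature.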
FMDV antiviral: blocks foot and mouth disease virus. FMDV antiviral cell-based qHTS. Potency, µM (doses to about 57.9 µM), inactives show at the top dose activity change, negative = inhibition, actives largely listed as inhibitors. actives 1.2% (n = 410,000); calls by dose curve; tested in HEK293T cells; also: read-out not given here; potency is read from the fitted curve at half-maximal effect; nearly all actives have a fitted effect of over 45% in size
Lassa entry inh: inhibitors of Lassa virus binding or cell entry; AID 540256; Potency, µM (titrated, usually from 37.9 µM), inactives show top-dose activity change, negative = inhibition, usual class: inhibitors; Lassa virus pseudotype entry inhibition, cell reporter; actives 1.2% (n = 300,000); calls by dose curve; tested in HEK293 cells; also: potency is read from the fitted curve at half-maximal effect; nearly all actives have a fitted effect of over 50% in size
MARV entry inh: blocks Marburg virus binding to or entry into cells. Potency, µM (highest dose often 37.8 µM), without a hit: top-dose activity change, negative = inhibition, usual class: inhibitors. Marburg virus pseudotyped entry inhibition, cell reporter. actives 1.8% (n = 300,000); calls by dose curve; tested in HEK293 cells; also: potency is read from the fitted curve at half-maximal effect
Giardia growth: Giardia lamblia growth inhibition | shares compounds with Giardia FBPA inh-1 | actives 5% (n = 1,500) | AID 2785 | Giardia lamblia trophozoite growth inhibition | Potency, µM (doses to about 57.5 µM), inactives show at the highest dose activity change, negative = inhibition, hits mostly inhibitors;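 also: potency is read from the fitted curve at half-maximal effect; trophozoites exposed to compound for 48 h at 37 °C; nearly all actives have a fitted effect of over 70% in size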
Mammalian tox: counter-screen for Giardia aldolase inhibitors: mammalian cell toxicity; shares compounds with Giardia FBPA inh-1; mammalian cell viability counter-screen, qHTS; Potency, µM (series often up to 57.5 µM), for inactives: at the highest dose viability change, negative = toxicity, most hits filed as inhibitors; actives 4% (n = 1,500);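 also: Chinese hamster ovary cells used as mammalian cytotoxicity surrogate; viability measured as cellular ATP by luminescence; potency is read from the fitted curve at half-maximal effect; compound exposure lasted 48 h before reading; nearly all actives have a fitted effect of over 60% in size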
Giardia FBPA inh-2: confirmation of Giardia fructose-bisphosphate aldolase inhibitors; shares compounds with Giardia FBPA inh-1; purified Giardia aldolase enzyme activity, qHTS; Potency, µM (top dose mostly 57.5 µM), inactives show top-dose activity change, negative = inhibition, usual class: inhibitors; actives 5% (n = 1,500); also: potency is read from the fitted curve at half-maximal effect; nearly all actives have a fitted effect of over 45% in size
Rabbit aldolase: blocks rabbit muscle aldolase in Giardia aldolase selectivity test; actives 4% (n = 1,500); Potency, µM (doses to about 57.5 µM), inactives show at the top dose activity, negative = inhibition, most hits filed as inhibitors; shares compounds with Giardia FBPA inh-1; Rabbit muscle FBPA enzyme inhibition, selectivity counter-screen; also: potency is read from the fitted curve at half-maximal effect; nearly all actives have a fitted effect of over 60% in size
Target sequence (P00883 whole entry, looked up): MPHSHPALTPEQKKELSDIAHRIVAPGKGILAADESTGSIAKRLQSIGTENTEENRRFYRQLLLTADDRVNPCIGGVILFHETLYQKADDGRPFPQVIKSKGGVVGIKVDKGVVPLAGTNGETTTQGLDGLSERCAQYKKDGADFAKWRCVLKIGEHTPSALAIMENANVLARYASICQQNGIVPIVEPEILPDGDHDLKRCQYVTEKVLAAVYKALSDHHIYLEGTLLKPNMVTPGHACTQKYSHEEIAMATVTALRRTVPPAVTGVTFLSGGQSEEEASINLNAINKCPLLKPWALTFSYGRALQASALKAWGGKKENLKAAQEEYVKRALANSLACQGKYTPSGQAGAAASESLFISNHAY
GAPDH counter: GAPDH inhibition flagged for Giardia aldolase hits; GAPDH coupling enzyme counterscreen, biochemical, qHTS; Potency, µM (series often up to 57.5 µM), for inactives: top-dose activity change, negative = inhibition, hits mostly inhibitors; shares compounds with Giardia FBPA inh-1; actives 6% (n = 1,500); AID 2795; also: potency is read from the fitted curve at half-maximal effect; nearly all actives have a fitted effect of over 55% in size
An asterisk follows results filed as active; ? = inconclusive; . = no result shown; [ ] = remark or other dose. Only some compounds are listed: those with a hit (about 8.3% of all), similar ones and a draw of the others. Unless noted, calls follow the shape of the dose curve; as a rule, active = well fitted curve in the direction sought with a large enough effect; inconclusive = small, poorly fitted or top-dose-only effect, or another doubt; inactive = no such curve, though single readings can be large; an effect the other way counts as inactive or inconclusive. % is scaled to controls: 0 for no effect and ±100 for the full control effect.

SMILES | HCMV inh | Giardia FBPA inh-1 | HCV inhibitor | FMDV antiviral | Lassa entry inh | MARV entry inh | Giardia growth | Mammalian tox | Giardia FBPA inh-2 | Rabbit aldolase | GAPDH counter
C=CC[C@@H](CC(=O)N[C@@H](CO)Cc1ccccc1)C(=O)NC[C@@H](OC(=O)[C@@H](CC=C)Cc1ccc(F)cc1)c1ccccc1 | 1 | . | -1% | -5% | . | . | . | . | . | . | .
Cc1ccc(C2/C(=C(/O)c3ccc(Br)cc3)C(=O)C(=O)N2Cc2ccco2)o1 (centres undefined) | 65 | 20µM* | 26% | 21% | 16% | 10% | ? | 13% | -11% | -16% | -12%
COc1ccc(N=Cc2cc(Cc3ccccc3Cl)cc([N+](=O)[O-])c2O)cc1OC | . | 0.56µM* | 8% | 8% | . | . | 2%[10.4 µM] | 11% | ? | -21% | -26%
O=c1c2ccccc2n2c(=S)[nH]nc2n1-c1ccccc1 | -31 | 7.1µM* | 1% | -16% | ? | 4%[46.1 µM] | -8% | 4% | 6% | 14% | 15%
CCN(CCNCC(O)COc1ccccc1C(C)C)c1cccc(C)c1 (centres undefined) | 14 | 22µM* | 13µM* | -27% | -16% | ? | 12% | -26% | -5% | 0% | -16%
Cc1cc(C)c(NC(=O)CN2C(=O)C3(SCC(=O)N3c3ccc(F)cc3)c3ccccc32)c(C)c1 (centres undefined) | -18 | . | . | -23% | -16%[46.1 µM] | . | . | . | . | . | .
CCc1nnc(N/N=C/c2cc(C)c(C)cc2C)n1N | 17 | 13µM* | 5% | 4% | ? | ? | 17% | -4% | -24% | -8% | -5%
O=C1C(SCCO)=C(SCCO)C(=O)c2ccccc21 | -95* | 0.89µM* | 10µM* | 10µM* | 2.6µM* | 4µM* | ? | 11µM* | 6.3µM* | ? | 4µM*
Cc1cn2c(=O)c(S(=O)(=O)NCc3ccc(F)cc3)c(C)nc2s1 | 7 | . | . | -19% | -15%[46.1 µM] | . | . | . | . | . | .
O=c1ncccn1[C@@H]1O[C@H](CO)[C@@H](O)[C@H]1O | . | 0% | . | . | . | . | . | . | . | . | .
c1cc2c(cc1-c1csc(NNC3=NCCCCC3)n1)OCCO2 | -4 | 14µM* | ? | ? | ? | ? | -9%[10.4 µM] | -23% | 4% | 4% | 23%
Cc1[nH]c2ccccc2c1/C=N/Nc1nc2ccccc2[nH]1 | -98* | 18µM* | ? | 0% | ? | ? | -4%[10.4 µM] | -20% | -10% | -6% | -2%
CCOC(=O)N1CCc2c(sc(NCc3cccc(F)c3)c2C(=O)Nc2ccc(OCC)cc2)C1 | -2 | . | . | 27% | 0%[46.1 µM] | . | . | . | . | . | .
Nc1cccnc1Sc1cccc(Cl)c1 | 17 | 1µM* | 17% | -25% | 9% | 1% | 9%[38.3 µM] | -11% | -6% | -3% | -6%
Cn1c(=O)c2ccccc2n2c(=S)[nH]nc12 | -27 | 16µM* | -25% | -3% | . | 6%[46.1 µM] | 23% | 11% | 12% | 3% | 9%
COc1ccc(OCC(=O)Nc2ccc(S(=O)(=O)N3CCCCCC3)cc2)cc1 | -35 | 4% | -2% | 0% | 9% | 7% | . | . | . | . | .
CCc1nnc(N/N=C/c2c(C)[nH]c3ccccc23)n1N | -90* | 18µM* | -9% | 12% | . | -26%[46.1 µM] | 17% | 0% | ? | ? | -24%
COc1ccc(/C=N/NC(=O)c2[nH]c(C)c(C(=O)N/N=C/c3ccc(OC)cc3)c2C)cc1 | -35 | 4% | ? | ? | ? | ? | . | . | . | . | .
Cn1c(=S)c2[nH]c(SCCN3CCCC3)nc2n(C)c1=O | -9 | 11µM* | -16% | 0% | . | . | 11%[10.4 µM] | 19% | 1% | -3% | 2%
COc1ccccc1OCC(O)Cn1c(=N)n(Cc2ccccc2)c2ccccc21 (centres undefined) | -25 | -8% | ? | ? | ? | ? | . | . | . | . | .
CCN(CC)C(=O)Cn1cc(S(=O)(=O)CC(=O)Nc2cccc(NC(C)=O)c2)c2ccccc21 | -23 | . | . | -24% | . | . | . | . | . | . | .
O=C(Nc1nnc(-c2ccco2)o1)c1ccc(N2C(=O)CCC2=O)cc1 | 2 | 18µM* | 10% | 11% | ? | 14%[46.1 µM] | 60% | 18% | 8% | 3% | 4%
COC(=O)c1ccc(COC(=O)c2ccc(CS(=O)(=O)c3ccc(C)cc3)cc2)cc1 | 34 | 0% | 4% | 5% | -4% | 4% | . | . | . | . | .
CCOC(=O)C(Cc1ccccc1)(Nc1ccccc1)C(O)c1ccc([N+](=O)[O-])cc1 (centres undefined) | 23 | . | . | . | . | . | . | . | . | . | .
COc1cccc(OCc2cc(C(=O)N(C)Cc3nc(C)cs3)no2)c1 | 59 | . | -2% | 72% | ? | -16% | . | . | . | . | .
SMILES | HCMV inh | Giardia FBPA inh-1 | HCV inhibitor | FMDV antiviral | Lassa entry inh | MARV entry inh | Giardia growth | Mammalian tox | Giardia FBPA inh-2 | Rabbit aldolase | GAPDH counter
CCOC(=O)CN1C(=O)C2(CC(C)=C[C@@H](C)O2)c2c(Br)cccc21 (some centres undefined) | . | . | . | . | ? | 3%[14.2 µM] | . | . | . | . | .
Cc1ccc(C(=S)N2CCN(Cc3ccccc3)CC2)cc1 | -30 | 16µM* | ? | -27% | ? | 5%[46.1 µM] | ? | 9% | -6% | 9% | -16%
CCOc1cc(/C=N/Nc2nnc(C)n2N)ccc1O | 19 | 16µM* | 16% | -19% | . | . | -17% | 14% | ? | ? | ?
CSCCC(NC(=O)OCc1ccccc1)C(=O)NC(Cc1c[nH]c2ccccc12)C(=O)O (centres undefined) | 15 | . | . | . | . | . | . | . | . | . | .
CCc1c(O)nc(SC2CC(=O)N(c3ccc(F)c(Cl)c3)C2=O)[nH]c1=O (centres undefined) | -25 | 3.2µM* | 12% | -3% | 18%[46.1 µM] | 11%[46.1 µM] | 11%[38.3 µM] | -7% | ? | 15% | 5%
COc1ccc(C(=O)NC2CCCCC2)cc1S(=O)(=O)N1CCOCC1 | 30 | 3% | 15% | 5% | -4%[46.1 µM] | 5%[46.1 µM] | . | . | . | . | .
COc1ccc2c(c1)C(c1cc(OC)c(OC)c(OC)c1)CC(=O)O2 (centres undefined) | . | -11%[89.2 µM] | . | . | . | . | . | . | . | . | .
Oc1cccc(NC(=S)N=Nc2c(O)[nH]c3ccccc23)c1 | 0 | ? | -1% | 6% | -26% | -7%[46.1 µM] | . | . | . | . | .
CCc1nnc(N/N=C/c2c(F)cccc2Cl)n1N | -17 | 20µM* | 15% | 7% | . | . | -26% | 1% | -27% | -15% | -13%
Cc1ccc(NC(=S)c2ccncc2)c(C)c1 | 0 | 16µM* | ? | -10% | . | . | -11% | 11% | 4% | 8% | 12%

Bioassay records as filed in PubChem BioAssay.
